# Measured values published in PubChem BioAssay AID1508601 (ICCB-Longwood Screening Facility, Harvard Medical School, 2020).
# In all, about 5,700 compounds went through this assay and about 85 (1%) were called active. No stated cut-off is given here; in the data, active means p53-positive nuclei above about 36% (passing the limit was not always enough); inactive means the rest. What follows is part of a selection rich in actives, with near analogues and random picks from the rest.
# Tests used:
# [1] = p53 stabilisation in HPV-positive human cells, imaging, p53-positive nuclei imaging, 24 h, 48 h (AID 1508601); details: 24/48 h
# [2] = target: Cellular tumor antigen p53 (Homo sapiens) (UniProt P04637); assay: as above; details: 24/48 h, stronger effect = higher value
# [3] = measured here: cell number at 24 h, Library stock concentration: 80 uM
# [4] = measured here: cell number at 24 h, Library stock concentration: 400 uM
# [5] = measured here: cell number at 24 h, Library stock concentration: 2 mM
# [6] = measured here: cell number at 24 h, Library stock concentration: 3.33 mM
# [7] = measured here: cell number at 24 h, Library stock concentration: 10 mM
# [8] = measured here: cell number at 48 h, Library stock concentration: 80 uM
# [9] = measured here: cell number at 48 h, Library stock concentration: 400 uM
# [10] = measured here: cell number at 48 h, Library stock concentration: 2 mM
# [11] = measured here: cell number at 48 h, Library stock concentration: 3.33 mM
# [12] = measured here: cell number at 48 h, Library stock concentration: 10 mM
# [13] = Library stock concentration: 80 uM
# [14] = Library stock concentration: 400 uM
# [15] = Library stock concentration: 2 mM
# [16] = Library stock concentration: 3.33 mM
# [17] = Library stock concentration: 10 mM
# [18] = measured here: p53 positive nuclei at 24 h, Library stock concentration: 80 uM
# [19] = measured here: p53 positive nuclei at 24 h, Library stock concentration: 400 uM
# [20] = measured here: p53 positive nuclei at 24 h, Library stock concentration: 2 mM
# [21] = measured here: p53 positive nuclei at 24 h, Library stock concentration: 3.33 mM
# [22] = measured here: p53 positive nuclei at 24 h, Library stock concentration: 10 mM
# [23] = measured here: cell number at 24 h, concentration not given here
# [24] = measured here: cell number at 48 h, concentration not given here
# [25] = measured here: p53 positive nuclei at 24 h, concentration not given here
# Chain of Cellular tumor antigen p53 (Homo sapiens) (P04637 whole entry, looked up): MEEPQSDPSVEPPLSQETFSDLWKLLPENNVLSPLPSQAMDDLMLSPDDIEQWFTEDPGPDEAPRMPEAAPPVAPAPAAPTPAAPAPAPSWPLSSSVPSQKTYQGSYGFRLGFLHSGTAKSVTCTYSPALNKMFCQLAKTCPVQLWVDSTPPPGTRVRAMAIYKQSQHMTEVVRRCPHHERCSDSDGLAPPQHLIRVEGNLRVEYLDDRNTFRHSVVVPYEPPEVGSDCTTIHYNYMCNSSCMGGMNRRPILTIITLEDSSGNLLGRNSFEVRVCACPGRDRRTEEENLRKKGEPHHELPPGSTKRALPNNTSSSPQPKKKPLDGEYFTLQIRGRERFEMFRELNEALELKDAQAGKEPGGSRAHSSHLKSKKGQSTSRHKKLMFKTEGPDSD
smiles,measurement,setting,value
Cn1cc(CNCC2CCN(c3ncc(C(=O)NO)cn3)CC2)c2ccccc21,"nuclei count, normalised",[1]; [3],71%
same,"nuclei count, normalised",[1]; [4],49.1%
same,"nuclei count, normalised",[1]; [5],40.5%
same,"nuclei count, normalised",[1]; [6],36.3%
same,"nuclei count, normalised",[1]; [7],37.2%
same,"nuclei count, normalised",[1]; [8],55.2%
same,"nuclei count, normalised",[1]; [9],24%
same,"nuclei count, normalised",[1]; [10],20.2%
same,"nuclei count, normalised",[1]; [11],20.7%
same,"nuclei count, normalised",[1]; [12],23.5%
same,"p53-positive nuclei, normalised",[2]; [13],20.9% (inactive)
same,"p53-positive nuclei, normalised",[2]; [14],102% (active)
same,"p53-positive nuclei, normalised",[2]; [15],92.2% (active)
same,"p53-positive nuclei, normalised",[2]; [16],111% (active)
same,"p53-positive nuclei, normalised",[2]; [17],108% (active)
same,"p53-positive nuclei, normalised",[2]; [18],43.9%
same,"p53-positive nuclei, normalised",[2]; [19],92.9%
same,"p53-positive nuclei, normalised",[2]; [20],103%
same,"p53-positive nuclei, normalised",[2]; [21],96.9%
same,"p53-positive nuclei, normalised",[2]; [22],120%
CCCCC/C=C\C/C=C\CCCC/C=C\CCCC(=O)O,"nuclei count, normalised",[1]; [23],97.6%
same,"nuclei count, normalised",[1]; [24],96%
same,"p53-positive nuclei, normalised",[2]; concentration not given here,-0.0366% (inactive)
same,"p53-positive nuclei, normalised",[2]; [25],0.0071%
Cc1ccc(B(O)O)cc1,"nuclei count, normalised","[1]; measured here: cell number at 24 h, Library stock concentration: 46 uM",105%
same,"nuclei count, normalised","[1]; measured here: cell number at 24 h, Library stock concentration: 278 uM",101%
same,"nuclei count, normalised","[1]; measured here: cell number at 24 h, Library stock concentration: 1.67 mM",110%
same,"nuclei count, normalised",[1]; [7],110%
same,"nuclei count, normalised","[1]; measured here: cell number at 48 h, Library stock concentration: 46 uM",109%
same,"nuclei count, normalised","[1]; measured here: cell number at 48 h, Library stock concentration: 278 uM",102%
same,"nuclei count, normalised","[1]; measured here: cell number at 48 h, Library stock concentration: 1.67 mM",112%
same,"nuclei count, normalised",[1]; [12],112%
same,"p53-positive nuclei, normalised",[2]; Library stock concentration: 46 uM,-0.0277% (inactive)
same,"p53-positive nuclei, normalised",[2]; Library stock concentration: 278 uM,-0.207% (inactive)
same,"p53-positive nuclei, normalised",[2]; Library stock concentration: 1.67 mM,-0.181% (inactive)
same,"p53-positive nuclei, normalised",[2]; [17],-0.0402% (inactive)
same,"p53-positive nuclei, normalised","[2]; measured here: p53 positive nuclei at 24 h, Library stock concentration: 46 uM",-0.0986%
same,"p53-positive nuclei, normalised","[2]; measured here: p53 positive nuclei at 24 h, Library stock concentration: 278 uM",-0.148%
same,"p53-positive nuclei, normalised","[2]; measured here: p53 positive nuclei at 24 h, Library stock concentration: 1.67 mM",-0.218%
same,"p53-positive nuclei, normalised",[2]; [22],-0.0984%
CCc1cnn2c(NCc3ccc[n+]([O-])c3)cc(N3CCCCC3CCO)nc12 (stereo not drawn),"nuclei count, normalised",[1]; [3],30.2%
same,"nuclei count, normalised",[1]; [4],27.8%
same,"nuclei count, normalised",[1]; [5],24.5%
same,"nuclei count, normalised",[1]; [6],27.3%
same,"nuclei count, normalised",[1]; [7],30.5%
same,"nuclei count, normalised",[1]; [8],20.4%
same,"nuclei count, normalised",[1]; [9],19.3%
same,"nuclei count, normalised",[1]; [10],16.3%
same,"nuclei count, normalised",[1]; [11],18.9%
same,"nuclei count, normalised",[1]; [12],20.6%
same,"p53-positive nuclei, normalised",[2]; [13],51.1% (active)
same,"p53-positive nuclei, normalised",[2]; [14],35% (inactive)
same,"p53-positive nuclei, normalised",[2]; [15],42% (inactive)
same,"p53-positive nuclei, normalised",[2]; [16],36.1% (inactive)
same,"p53-positive nuclei, normalised",[2]; [17],26.7% (inactive)
same,"p53-positive nuclei, normalised",[2]; [18],9.51%
same,"p53-positive nuclei, normalised",[2]; [19],6.74%
same,"p53-positive nuclei, normalised",[2]; [20],7.45%
same,"p53-positive nuclei, normalised",[2]; [21],8.9%
same,"p53-positive nuclei, normalised",[2]; [22],2.01%
COc1cccc2c(C)cc(N3CCC[C@H]3CO)nc12,"nuclei count, normalised",[1]; [23],96.3%
same,"nuclei count, normalised",[1]; [24],98.1%
same,"p53-positive nuclei, normalised",[2]; concentration not given here,-0.0398% (inactive)
same,"p53-positive nuclei, normalised",[2]; [25],0.0977%
COc1ccc(CNc2nc(N3CCCC3CO)ncc2C(=O)NCc2ncccn2)cc1Cl (stereo not drawn),"nuclei count, normalised",[1]; [6],112%
same,"nuclei count, normalised",[1]; [11],104%
same,"p53-positive nuclei, normalised",[2]; [16],-0.102% (inactive)
same,"p53-positive nuclei, normalised",[2]; [21],-0.198%
